Hits are enriched below; roughly 19% of the tested compounds scored in any of these assays.
HT1080 IDH1KD tx = toxicity to HT-1080 IDH1 knockdown cells (counter line). 360,000 tested, 2% active. Potency, µM (series often up to 46.1 µM), inactives show top-dose activity, negative = toxicity, actives largely listed as cytotoxic. AID 686971. HT-1080 IDH1 knockdown viability, ATP luminescence, 48 h;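 note: 0% = DMSO wells and -100% = cell-free medium wells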
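Knockdown cells (IDH1KD HT-1080) received compounds 2 h after plating at 750 cells/well and were kept 48 h at 37 °C in 5% FBS RPMI. A CellTiter-Glo luminescence read gave % activity for curve fitting.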
KB-3-1 cytotox = kills parental KB-3-1 adenocarcinoma cells | AID 1347075 | KB-3-1 viability, CellTiter-Glo ATP luminescence, 72 h | 400,000 tested, 1.4% active | Potency, µM (top dose mostly 46.1 µM), most hits filed as cytotoxic; note: nearly all actives have a fitted effect of over 60% in size
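Cytotoxicity measured as CellTiter-Glo luminescence after 72 h at 37 C. Compound titrations were pinned onto drug-naive KB-3-1 parental adenocarcinoma cells grown in DMEM with 10% FBS, and normalized data fitted to concentration-response curves.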
DT40 TDP1 no CPT = qHTS for Inhibitors of human tyrosyl-DNA phosphodiesterase 1 (TDP1): qHTS in cells in absence of CPT | DT40 Tdp1-/- hTDP1 cells, no CPT, ATP luminescence, 48 h | Potency, µM (doses to about 46.2 µM), for inactives: at the top dose activity change, negative = growth inhibition, most hits filed as inhibitors | 420,000 tested, 15% active; note: nearly all actives have a fitted effect of over 55% in size
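Camptothecin absent (DMSO only). Human TDP1-complemented DT40 knockout cells, 400 cells/well, 37 °C for minimum 48 hr; ATP measured via CellTiter-Glo, 30 min dark incubation, luminescence.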
KB-V1 cytotox = kills drug-selected multidrug resistant KB-V1 cells; KB-V1 MDR cells viability, CellTiter-Glo, 72 h; Potency, µM (top dose mostly 46.1 µM), most hits filed as cytotoxic; 400,000 tested, 3.4% active; note: nearly all actives have a fitted effect of over 60% in size
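KB-V1 MDR subline cells in DMEM (phenol-red free, 10% FBS) exposed to compounds in qHTS concentration series for 72 h at 37 degrees C. Viability read by CellTiter-Glo luminescence; concentration-effect curves fitted after normalization and correction.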
HT1080-NT tox = kills 2HG-producing HT-1080-NT fibrosarcoma cells; HT-1080-NT fibrosarcoma viability, CellTiter-Glo ATP luminescence, 48 h; Potency, µM (top dose mostly 46.1 µM), for inactives: at the highest dose activity, negative = less viability, actives largely listed as cytotoxic; 360,000 tested, 1.6% active; AID 686970;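 note: NT is the 2HG producing partner of a matched IDH1 knockdown line; 0% = DMSO-treated cells and -100% = media-only wells without cells; nearly all actives have a fitted effect of over 55% in size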
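Viability of the 2HG-overproducing fibrosarcoma line after 48 hours of compound exposure at 37 degrees C was determined by luminescence with CellTiter-Glo, and concentration-effect curves were then fitted and categorized.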
DT40 TDP1 CPT = DT40-hTDP1 cell growth loss with CPT; 420,000 tested, 12% active; Potency, µM (doses to about 46.2 µM), inactives show at the highest dose activity change, negative = growth inhibition, actives largely listed as inhibitors; chicken DT40 Tdp1-/-;hTDP1 cells + 20 nM CPT, ATP luminescence, 48 h; note: nearly all actives have a fitted effect of over 55% in size
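Cell growth measured by CellTiter-Glo luminescence after a minimum 48 h, 37 C compound exposure with 20 nM CPT in Tdp1-knockout DT40 cells stably expressing hTDP1, seeded 400/well; qHTS titration format.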
* hit, by the source's call; i = inactive; ? = inconclusive; . = not tested or not shown; [ ] = dose if it differs, or a comment. Calls come from the whole dose curve; as a rule, active = well fitted curve in the direction sought with a large enough effect; inconclusive = small, poorly fitted or top-dose-only effect, or another doubt; inactive = no such curve, though single readings can be large; an effect the other way counts as inactive or inconclusive. Unless noted, % is set by controls: 0 for no effect and ±100 for the full control effect; potency is the fitted concentration of half-maximal effect.

SMILES	HT1080 IDH1KD tx	KB-3-1 cytotox	DT40 TDP1 no CPT	KB-V1 cytotox	HT1080-NT tox	DT40 TDP1 CPT
O=C(NCc1ccc(Cl)cc1)C1CCN(S(=O)(=O)c2ccc(N3CCCC3=O)cc2)CC1	-3.9%	i	?	i	3.8%	10.3µM*
C[C@@H]1CN([C@H](C)CO)C(=O)c2cc(NC(=O)Cc3cn(C)c4ccccc34)ccc2O[C@H]1CN(C)S(=O)(=O)c1ccc(F)cc1	-1.4%	i	?	i	-4.3%	?
CNC(C)[C@@H]1CC[C@@H](N)[C@@H](O[C@H]2[C@H](O)[C@@H](O[C@H]3OC[C@](C)(O)[C@H](NC)[C@H]3O)[C@H](N)C[C@@H]2N)O1 (stereo partly specified)	.	.	-5.6%[21.1 µM]	.	.	-18.5%[21.1 µM]
C1=Nc2c(Nc3ccccc3)ncnc2Oc2ccccc21	?	i	10.3µM*	?	?	9.2µM*
CCCn1c(=O)c2sccc2n2c(CCCC(=O)Nc3cccc(CC)c3)nnc12	.	.	?	.	.	23.1µM*
O=C(c1ccc2c(c1)N(Cc1cccc(Cl)c1)C(=O)c1ccccc1S2(=O)=O)N1CCCC1	.	.	20.6µM*	.	.	23.1µM*
C=C(C)c1cccc(C(C)(C)NC(=O)N2CCN(C(=O)OCC)CC2)c1	-0.4%	i	-11.3%	i	-1.9%	-11.4%
NC(=O)/C=C/C(=O)Nc1ccc(Cl)cc1	?	i	8.2µM*	i	-1.8%	3.26µM*
O=C(c1cccs1)c1cn(CCOc2ccccc2F)c2ccccc12	.	.	18.4µM*	.	.	?
COc1ccc(-c2cc(C(=O)NCCc3ccccc3)c3c(-c4ccccc4)[nH]nc3n2)cc1	.	i	?	?	.	?
CCOC(=O)c1c(CN2CCC(C)CC2)oc2ccc(OC)cc12	-5.9%	i	?	?	-2.4%	23.1µM*
Cc1ccc(C(=O)Nc2ccccc2C(=O)O)cc1S(=O)(=O)Nc1ccccc1	1.1%	i	23.1µM*	i	2.8%	-29.4%
COc1cc(C(=O)NC(c2ccccc2Cl)c2cc(Cl)c3cccnc3c2O)cc(OC)c1OC (stereo unspecified)	.	.	20.6µM*	.	.	13µM*
O=C(N/N=C/C(Cl)=C/c1ccccc1)c1ccc2c(c1)OCO2	?	?	20.6µM*	?	?	?
Cc1cc(NC(=O)c2oc3c(c2C)-c2[nH]ncc2CC3)ccc1Br	.	.	18.4µM*	.	.	?
CCOC(=O)c1ccc(NC2=CC(c3ccc(O)c(OCC)c3)N(c3ccc(C(=O)OCC)cc3)C2=O)cc1 (stereo unspecified)	.	i	13µM*	i	.	13µM*
Cc1ccccc1CC1(CO)CCCN(C(=O)c2cccc(Cl)c2)C1 (stereo unspecified)	-1.2%	i	?	?	10.1%	-73.7%
N#CCCn1c(=O)c(-c2ccccc2)nc2cnc(OCc3ccccc3)nc21	.	.	?	.	.	-6.9%
CCOC(=O)/C=C1/N(C)c2ccccc2C1(C)C	-5.7%	i	3.1%	i	-2.0%	6.5%
COC(=O)c1ccc2c(=O)n3nc(Nc4cc(OC)ccc4OC)sc3nc2c1	.	.	-17.0%	.	.	?
COc1ccc2[nH]c3c(=O)n(CCCC(=O)NC4CCC(C)CC4)c(=S)[nH]c3c2c1 (stereo unspecified)	-0.1%	i	0.6%	?	0.0%	12.0%
COC(=O)C1=CN(c2ccc(OC)cc2)C(N)=C(C#N)C1c1ccccc1F (stereo unspecified)	?	?	13µM*	?	?	10.3µM*
COc1ccccc1N1CCN(C(=O)c2ccc3c(c2)N(Cc2ccccc2)C(=O)c2ccccc2S3(=O)=O)CC1	.	.	11.6µM*	.	.	?
O=S(=O)(c1ccc(Br)s1)N1CCN(CCOc2ccccc2)CC1	-15.1%	.	?	.	9.6%	20.6µM*
O=C(CSS(=O)(=O)O)N1CCN(C(=O)c2ccoc2)CC1	20.7%	i	0.9%	?	-6.2%	12.7%
SMILES	HT1080 IDH1KD tx	KB-3-1 cytotox	DT40 TDP1 no CPT	KB-V1 cytotox	HT1080-NT tox	DT40 TDP1 CPT
O=C(Nc1ccc(C(O)c2ccccc2)cc1)[C@H]1C[C@H](O)[C@@H](CO)O1 (stereo partly specified)	3.3%	i	-2.0%	i	?	-2.1%
CCc1nc2ccc(C(=O)N3CCN(c4cccc(C(F)(F)F)c4)CC3)cc2nc1CC	-27.1%	?	?	i	-11.6%	?
O=C(c1ccc(COc2ccccc2Br)o1)N1CCCCCC1	-21.4%	i	?	i	3.4%	20.6µM*
CCCNC(=O)C1(C)CCCN(C(=O)COc2ccc(Cl)cc2Cl)C1 (stereo unspecified)	0.3%	i	-25.6%	?	-1.5%	-17.2%
COc1cc(NC(=O)C2CCN(c3nnc(C)c4c(C)n(-c5ccccc5)nc34)CC2)cc(OC)c1	.	i	?	?	.	?
CN(C)c1ccc(/C=N\NC(=O)c2ccc(Cn3cc(Cl)cn3)cc2)cc1	?	?	16.4µM*	i	?	?
COc1cc(OC)c(NC(=O)C(c2ccccc2)N2Cc3ccccc3C2=O)cc1Cl (stereo unspecified)	.	.	-23.3%	.	.	?
CCOC(=O)c1oc2ccccc2c1NC(=O)Cc1cccs1	?	i	-14.8%	14.6µM*	0.8%	-8.8%
CCOC(=O)c1sc2ncnc(N3CCN(CC)CC3)c2c1C	20.9%	i	?	i	2.3%	15.3%
COc1ccc(N2C(=S)NC(C)(C)CC2(C)c2ccc(OC(C)=O)cc2OC(C)=O)cc1 (stereo unspecified)	7.0%	i	9.9%	i	-6.6%	13.5%
CCOC(=O)c1c(C)nc2ccc(Cl)cc2c1-c1ccccc1	?	i	?	i	-22.0%	-19.6%
CCOC(=O)c1ccc(NC(=O)C2CCN(S(=O)(=O)c3ccccc3)CC2)cc1	-0.2%	i	?	i	0.3%	25.9µM*
Cc1ccc(Cl)cc1Nc1nn2c(=O)c3ccc(C(=O)NC4CCC(C)CC4)cc3nc2s1 (stereo unspecified)	.	i	?	i	.	-26.9%
O=C(NCc1ccccc1)c1ccc2c(c1)N(Cc1ccccc1)C(=O)c1ccccc1S2(=O)=O	.	.	?	.	.	-8.9%
CCOc1ccc(NS(=O)(=O)c2cccs2)cc1S(=O)(=O)N1CCCC1	6.4%	i	-0.8%	i	-0.6%	-9.6%
O=C1CC(/C=C/c2ccc(Cl)cc2)=Nc2ccccc2N1	-19.0%	?	14.6µM*	?	?	?
Cc1cccc(C)c1NC(=O)C1(C)CN(S(C)(=O)=O)CC(=O)N1C1CC1 (stereo unspecified)	6.7%	i	3.0%	i	-1.5%	16.0%
CC1CCN(CCCCOc2ccc([N+](=O)[O-])cc2)CC1	9.4%	i	-22.0%	i	0.3%	15.7%
Oc1cc2c(c(Cl)c1O)CCNC[C@H]2c1ccccc1	.	.	16.8µM*	.	.	11.9µM*
CC(C)NCC(O)c1cc(O)cc(O)c1 (stereo unspecified)	2.3%	i	1.9%	i	20.4%	5.7%
CC(C)N(C(=O)N1CCC(c2nc(-c3ccncc3)no2)CC1)C(C)C	-24.4%	?	18.4µM*	10.3µM*	-16.3%	?

Screening data deposited in PubChem by National Center for Advancing Translational Sciences (NCATS).
